Results reported in article PMC11006913.

What was measured:
Assay in all cases: PBM; 200 nM protein, PBS
Settings in all cases: dsDNA, one strand shown
HESX1 [1] = biological target: HESX1 (Homo sapiens, UniProt Q9UBX0 95-180, R165K)
HESX1 [2] = biological target: HESX1 (Homo sapiens, UniProt Q9UBX0 95-180)
HESX1 [3] = biological target: HESX1 (Homo sapiens, UniProt Q9UBX0 95-180, R109Q)
HESX1 [4] = biological target: HESX1 (Homo sapiens, UniProt Q9UBX0 95-180, P111T)
HESX1 [5] = biological target: HESX1 (Homo sapiens, UniProt Q9UBX0 95-180, F115L)
Chain of HESX1 (Homo sapiens, UniProt Q9UBX0 95-180, F115L) (Q9UBX0 95-180 F115L): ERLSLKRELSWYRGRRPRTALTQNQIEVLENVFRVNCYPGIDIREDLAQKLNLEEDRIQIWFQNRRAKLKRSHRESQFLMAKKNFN

PROP1 [6] = biological target: PROP1 (Homo sapiens, UniProt O75360 56-141)
Chain of PROP1 (Homo sapiens, UniProt O75360 56-141) (O75360 56-141): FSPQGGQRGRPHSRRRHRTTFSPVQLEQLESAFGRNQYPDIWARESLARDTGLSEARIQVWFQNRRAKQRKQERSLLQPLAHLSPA

PROP1 [7] = biological target: PROP1 (Homo sapiens, UniProt O75360 56-141, R99H)
Chain of PROP1 (Homo sapiens, UniProt O75360 56-141, R99H) (O75360 56-141 R99H): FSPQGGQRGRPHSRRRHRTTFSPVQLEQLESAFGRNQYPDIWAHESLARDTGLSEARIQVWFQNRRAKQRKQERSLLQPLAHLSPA

PROP1 [8] = biological target: PROP1 (Homo sapiens, UniProt O75360 56-141, F88S)
Chain of PROP1 (Homo sapiens, UniProt O75360 56-141, F88S) (O75360 56-141 F88S): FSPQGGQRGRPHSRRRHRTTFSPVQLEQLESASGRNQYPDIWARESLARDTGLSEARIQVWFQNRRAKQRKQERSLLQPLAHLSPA

Chain of HESX1 (Homo sapiens, UniProt Q9UBX0 95-180, R109Q) (Q9UBX0 95-180 R109Q): as the sequence (Q9UBX0 95-180 F115L) above, with R15Q, L21F counted along it
Chain of HESX1 (Homo sapiens, UniProt Q9UBX0 95-180) (Q9UBX0 95-180): as the sequence (Q9UBX0 95-180 F115L) above, with L21F counted along it
Chain of HESX1 (Homo sapiens, UniProt Q9UBX0 95-180, R165K) (Q9UBX0 95-180 R165K): as the sequence (Q9UBX0 95-180 F115L) above, with L21F, R71K counted along it
Chain of HESX1 (Homo sapiens, UniProt Q9UBX0 95-180, P111T) (Q9UBX0 95-180 P111T): as the sequence (Q9UBX0 95-180 F115L) above, with P17T, L21F counted along it

| Sequence | binding signal (HESX1 [1]) | binding signal (HESX1 [2]) | binding signal (HESX1 [3]) | binding signal (HESX1 [4]) | binding signal (HESX1 [5]) | binding signal (PROP1 [6]) | binding signal (PROP1 [7]) | binding signal (PROP1 [8]) |
| --- | --- | --- | --- | --- | --- | --- | --- | --- |
| AGCGTGGC | 6.53 upbm affinity estimate (log intensity, higher = more binding, comparable within an allelic series) | 6.42 upbm affinity estimate (log intensity, higher = more binding, comparable within an allelic series) | 6.46 upbm affinity estimate (log intensity, higher = more binding, comparable within an allelic series) | 6.48 upbm affinity estimate (log intensity, higher = more binding, comparable within an allelic series) | 6.64 upbm affinity estimate (log intensity, higher = more binding, comparable within an allelic series) | – | – | – |
| GAAGGAGC | 6.42 upbm affinity estimate (log intensity, higher = more binding, comparable within an allelic series) | 6.37 upbm affinity estimate (log intensity, higher = more binding, comparable within an allelic series) | 6.46 upbm affinity estimate (log intensity, higher = more binding, comparable within an allelic series) | 6.42 upbm affinity estimate (log intensity, higher = more binding, comparable within an allelic series) | 6.55 upbm affinity estimate (log intensity, higher = more binding, comparable within an allelic series) | 6.66 upbm affinity estimate (log intensity, higher = more binding, comparable within an allelic series) | 6.54 upbm affinity estimate (log intensity, higher = more binding, comparable within an allelic series) | 6.62 upbm affinity estimate (log intensity, higher = more binding, comparable within an allelic series) |
| AGTGTCGG | 6.51 upbm affinity estimate (log intensity, higher = more binding, comparable within an allelic series) | 6.53 upbm affinity estimate (log intensity, higher = more binding, comparable within an allelic series) | 6.58 upbm affinity estimate (log intensity, higher = more binding, comparable within an allelic series) | 6.56 upbm affinity estimate (log intensity, higher = more binding, comparable within an allelic series) | 6.55 upbm affinity estimate (log intensity, higher = more binding, comparable within an allelic series) | – | – | – |
| AGCCCGCG | 6.57 upbm affinity estimate (log intensity, higher = more binding, comparable within an allelic series) | 6.54 upbm affinity estimate (log intensity, higher = more binding, comparable within an allelic series) | 6.6 upbm affinity estimate (log intensity, higher = more binding, comparable within an allelic series) | 6.57 upbm affinity estimate (log intensity, higher = more binding, comparable within an allelic series) | 6.48 upbm affinity estimate (log intensity, higher = more binding, comparable within an allelic series) | – | – | – |
| ATTGATTC | 7.97 upbm affinity estimate (log intensity, higher = more binding, comparable within an allelic series) | 8.12 upbm affinity estimate (log intensity, higher = more binding, comparable within an allelic series) | 7.41 upbm affinity estimate (log intensity, higher = more binding, comparable within an allelic series) | 7.74 upbm affinity estimate (log intensity, higher = more binding, comparable within an allelic series) | – | – | – | – |
| ACGCCTCG | 6.4 upbm affinity estimate (log intensity, higher = more binding, comparable within an allelic series) | 6.35 upbm affinity estimate (log intensity, higher = more binding, comparable within an allelic series) | 6.36 upbm affinity estimate (log intensity, higher = more binding, comparable within an allelic series) | 6.4 upbm affinity estimate (log intensity, higher = more binding, comparable within an allelic series) | 6.44 upbm affinity estimate (log intensity, higher = more binding, comparable within an allelic series) | – | – | – |
| GAAGTCGC | 6.48 upbm affinity estimate (log intensity, higher = more binding, comparable within an allelic series) | 6.36 upbm affinity estimate (log intensity, higher = more binding, comparable within an allelic series) | 6.51 upbm affinity estimate (log intensity, higher = more binding, comparable within an allelic series) | 6.43 upbm affinity estimate (log intensity, higher = more binding, comparable within an allelic series) | 6.56 upbm affinity estimate (log intensity, higher = more binding, comparable within an allelic series) | – | – | – |
| AGGAGCTG | 6.51 upbm affinity estimate (log intensity, higher = more binding, comparable within an allelic series) | 6.45 upbm affinity estimate (log intensity, higher = more binding, comparable within an allelic series) | 6.4 upbm affinity estimate (log intensity, higher = more binding, comparable within an allelic series) | 6.4 upbm affinity estimate (log intensity, higher = more binding, comparable within an allelic series) | 6.28 upbm affinity estimate (log intensity, higher = more binding, comparable within an allelic series) | – | – | – |
| CAGAGTCA | 6.47 upbm affinity estimate (log intensity, higher = more binding, comparable within an allelic series) | 6.43 upbm affinity estimate (log intensity, higher = more binding, comparable within an allelic series) | 6.67 upbm affinity estimate (log intensity, higher = more binding, comparable within an allelic series) | 6.59 upbm affinity estimate (log intensity, higher = more binding, comparable within an allelic series) | 6.54 upbm affinity estimate (log intensity, higher = more binding, comparable within an allelic series) | – | – | – |
| CCGTCGTC | 6.45 upbm affinity estimate (log intensity, higher = more binding, comparable within an allelic series) | 6.42 upbm affinity estimate (log intensity, higher = more binding, comparable within an allelic series) | 6.4 upbm affinity estimate (log intensity, higher = more binding, comparable within an allelic series) | 6.44 upbm affinity estimate (log intensity, higher = more binding, comparable within an allelic series) | 6.26 upbm affinity estimate (log intensity, higher = more binding, comparable within an allelic series) | – | – | – |
| CGACGTTC | 6.45 upbm affinity estimate (log intensity, higher = more binding, comparable within an allelic series) | 6.3 upbm affinity estimate (log intensity, higher = more binding, comparable within an allelic series) | 6.42 upbm affinity estimate (log intensity, higher = more binding, comparable within an allelic series) | 6.41 upbm affinity estimate (log intensity, higher = more binding, comparable within an allelic series) | 6.52 upbm affinity estimate (log intensity, higher = more binding, comparable within an allelic series) | – | – | – |
| AGAGGAGC | 6.5 upbm affinity estimate (log intensity, higher = more binding, comparable within an allelic series) | 6.51 upbm affinity estimate (log intensity, higher = more binding, comparable within an allelic series) | 6.44 upbm affinity estimate (log intensity, higher = more binding, comparable within an allelic series) | 6.47 upbm affinity estimate (log intensity, higher = more binding, comparable within an allelic series) | 6.59 upbm affinity estimate (log intensity, higher = more binding, comparable within an allelic series) | – | – | – |
| CGCCAGGC | 6.38 upbm affinity estimate (log intensity, higher = more binding, comparable within an allelic series) | 6.37 upbm affinity estimate (log intensity, higher = more binding, comparable within an allelic series) | 6.46 upbm affinity estimate (log intensity, higher = more binding, comparable within an allelic series) | 6.32 upbm affinity estimate (log intensity, higher = more binding, comparable within an allelic series) | 6.44 upbm affinity estimate (log intensity, higher = more binding, comparable within an allelic series) | – | – | – |
| ACATGGCG | 6.32 upbm affinity estimate (log intensity, higher = more binding, comparable within an allelic series) | 6.4 upbm affinity estimate (log intensity, higher = more binding, comparable within an allelic series) | 6.43 upbm affinity estimate (log intensity, higher = more binding, comparable within an allelic series) | 6.38 upbm affinity estimate (log intensity, higher = more binding, comparable within an allelic series) | 6.49 upbm affinity estimate (log intensity, higher = more binding, comparable within an allelic series) | – | – | – |
| CAAGCTCA | 6.51 upbm affinity estimate (log intensity, higher = more binding, comparable within an allelic series) | 6.47 upbm affinity estimate (log intensity, higher = more binding, comparable within an allelic series) | 6.46 upbm affinity estimate (log intensity, higher = more binding, comparable within an allelic series) | 6.46 upbm affinity estimate (log intensity, higher = more binding, comparable within an allelic series) | 6.53 upbm affinity estimate (log intensity, higher = more binding, comparable within an allelic series) | – | – | – |
